Assay results from ChEMBL document CHEMBL1961873, “Compounds: GSK PKIS; Assays: Nanosyn kinase panel” (2012).

How the values were obtained:
[1] = molecular target: T1, Serine/threonine-protein kinase Nek9 (Homo sapiens) (UniProt Q8TD19); details: at 1 µM;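 note: each value is a mean percent inhibition of NEK9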
T1 sequence (whole entry): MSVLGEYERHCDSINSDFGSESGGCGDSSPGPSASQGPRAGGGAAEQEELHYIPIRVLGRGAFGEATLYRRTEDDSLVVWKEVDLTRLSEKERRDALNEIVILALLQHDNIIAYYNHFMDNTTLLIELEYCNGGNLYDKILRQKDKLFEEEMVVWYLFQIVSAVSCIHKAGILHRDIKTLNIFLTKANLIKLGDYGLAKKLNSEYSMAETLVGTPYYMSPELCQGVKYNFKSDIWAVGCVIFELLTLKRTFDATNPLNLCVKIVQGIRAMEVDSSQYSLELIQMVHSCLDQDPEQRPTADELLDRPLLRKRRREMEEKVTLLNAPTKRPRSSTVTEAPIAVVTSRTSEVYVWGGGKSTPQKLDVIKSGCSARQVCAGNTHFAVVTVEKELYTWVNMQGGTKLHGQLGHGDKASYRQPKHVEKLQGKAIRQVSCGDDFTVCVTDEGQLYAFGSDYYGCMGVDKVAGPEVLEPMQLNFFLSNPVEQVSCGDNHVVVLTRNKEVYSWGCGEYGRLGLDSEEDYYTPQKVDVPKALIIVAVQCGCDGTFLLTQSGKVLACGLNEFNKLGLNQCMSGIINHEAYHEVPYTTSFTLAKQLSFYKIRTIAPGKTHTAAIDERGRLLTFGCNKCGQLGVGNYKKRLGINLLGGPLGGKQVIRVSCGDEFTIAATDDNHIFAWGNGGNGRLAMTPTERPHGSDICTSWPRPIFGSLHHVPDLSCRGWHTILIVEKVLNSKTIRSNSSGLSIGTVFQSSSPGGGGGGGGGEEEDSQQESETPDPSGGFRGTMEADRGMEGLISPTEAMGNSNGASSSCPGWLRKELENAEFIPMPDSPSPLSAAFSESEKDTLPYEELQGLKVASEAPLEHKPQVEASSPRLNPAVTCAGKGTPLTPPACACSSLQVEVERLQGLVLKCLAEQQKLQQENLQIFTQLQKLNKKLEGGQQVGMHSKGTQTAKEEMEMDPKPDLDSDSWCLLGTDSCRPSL

[2] = molecular target: Serine/threonine-protein kinase PLK1 (Homo sapiens) (UniProt P53350); details: at 0.1 µM
[3] = molecular target: Serine/threonine-protein kinase PLK1 (Homo sapiens) (UniProt P53350); details: at 1 µM
[4] = molecular target: T2, Dual specificity protein kinase TTK (Homo sapiens) (UniProt P33981); details: at 0.1 µM
T2 sequence (whole entry): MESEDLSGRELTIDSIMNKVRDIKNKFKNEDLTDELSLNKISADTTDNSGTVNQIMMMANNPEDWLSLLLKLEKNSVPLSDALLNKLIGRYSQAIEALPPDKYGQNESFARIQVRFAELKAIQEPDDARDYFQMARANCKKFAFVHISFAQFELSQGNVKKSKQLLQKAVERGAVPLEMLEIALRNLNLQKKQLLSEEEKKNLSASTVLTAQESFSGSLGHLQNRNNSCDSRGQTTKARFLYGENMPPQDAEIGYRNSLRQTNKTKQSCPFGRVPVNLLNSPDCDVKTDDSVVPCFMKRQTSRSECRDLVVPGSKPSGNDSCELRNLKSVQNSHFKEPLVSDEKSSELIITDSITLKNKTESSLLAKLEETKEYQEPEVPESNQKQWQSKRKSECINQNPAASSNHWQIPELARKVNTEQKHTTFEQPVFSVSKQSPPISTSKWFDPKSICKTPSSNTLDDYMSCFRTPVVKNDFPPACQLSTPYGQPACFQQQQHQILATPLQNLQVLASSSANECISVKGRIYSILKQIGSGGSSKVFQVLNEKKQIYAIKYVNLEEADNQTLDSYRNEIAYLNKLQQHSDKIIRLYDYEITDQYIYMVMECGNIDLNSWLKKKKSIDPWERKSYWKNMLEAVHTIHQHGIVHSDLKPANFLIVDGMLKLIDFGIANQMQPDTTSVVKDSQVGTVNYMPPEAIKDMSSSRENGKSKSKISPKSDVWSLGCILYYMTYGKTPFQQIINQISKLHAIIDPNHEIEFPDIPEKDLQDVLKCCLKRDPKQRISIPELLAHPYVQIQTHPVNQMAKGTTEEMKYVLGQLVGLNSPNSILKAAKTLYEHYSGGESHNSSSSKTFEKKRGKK

[5] = tested on: T3, Receptor-type tyrosine-protein kinase FLT3 (Homo sapiens), P36888 [D835Y]; details: at 1 µM
T3 sequence (whole entry): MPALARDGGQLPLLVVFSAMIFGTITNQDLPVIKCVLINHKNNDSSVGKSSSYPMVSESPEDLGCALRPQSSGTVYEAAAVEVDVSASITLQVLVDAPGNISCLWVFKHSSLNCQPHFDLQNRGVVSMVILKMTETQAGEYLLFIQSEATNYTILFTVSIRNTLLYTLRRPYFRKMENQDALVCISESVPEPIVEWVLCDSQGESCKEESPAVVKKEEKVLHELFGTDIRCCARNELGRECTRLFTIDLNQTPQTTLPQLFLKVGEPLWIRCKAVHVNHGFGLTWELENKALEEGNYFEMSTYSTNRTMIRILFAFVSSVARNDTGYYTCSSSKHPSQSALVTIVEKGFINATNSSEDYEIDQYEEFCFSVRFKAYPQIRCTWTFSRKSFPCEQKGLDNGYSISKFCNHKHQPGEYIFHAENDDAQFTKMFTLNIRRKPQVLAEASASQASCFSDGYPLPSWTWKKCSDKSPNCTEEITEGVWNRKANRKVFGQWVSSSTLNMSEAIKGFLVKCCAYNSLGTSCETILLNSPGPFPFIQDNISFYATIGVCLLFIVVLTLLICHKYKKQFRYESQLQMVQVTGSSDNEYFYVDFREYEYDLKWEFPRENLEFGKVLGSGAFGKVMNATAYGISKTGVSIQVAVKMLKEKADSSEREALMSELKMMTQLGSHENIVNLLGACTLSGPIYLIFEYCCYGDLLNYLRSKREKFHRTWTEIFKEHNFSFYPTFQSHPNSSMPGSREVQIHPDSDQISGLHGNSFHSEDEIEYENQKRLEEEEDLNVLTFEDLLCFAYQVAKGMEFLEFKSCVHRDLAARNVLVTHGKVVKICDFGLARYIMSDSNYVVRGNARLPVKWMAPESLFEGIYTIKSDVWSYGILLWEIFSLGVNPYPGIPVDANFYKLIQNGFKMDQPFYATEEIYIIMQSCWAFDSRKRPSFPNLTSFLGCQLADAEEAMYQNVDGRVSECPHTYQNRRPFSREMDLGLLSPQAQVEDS

[6] = molecular target: Vascular endothelial growth factor receptor 3 (Homo sapiens) (UniProt P35916); details: at 0.1 µM
[7] = molecular target: Vascular endothelial growth factor receptor 3 (Homo sapiens) (UniProt P35916); details: at 1 µM
[8] = molecular target: Macrophage colony-stimulating factor 1 receptor (Homo sapiens) (UniProt P07333); details: at 0.1 µM
[9] = molecular target: Macrophage colony-stimulating factor 1 receptor (Homo sapiens) (UniProt P07333); details: at 1 µM
[10] = molecular target: Tyrosine-protein kinase Fyn (Homo sapiens) (UniProt P06241); details: at 0.1 µM
[11] = molecular target: Tyrosine-protein kinase Fyn (Homo sapiens) (UniProt P06241); details: at 1 µM
[12] = molecular target: Tyrosine-protein kinase HCK (Homo sapiens) (UniProt P08631); details: at 0.1 µM
[13] = molecular target: Tyrosine-protein kinase HCK (Homo sapiens) (UniProt P08631); details: at 1 µM
[14] = molecular target: Insulin-like growth factor 1 receptor (Homo sapiens) (UniProt P08069); details: at 0.1 µM
[15] = molecular target: Insulin-like growth factor 1 receptor (Homo sapiens) (UniProt P08069); details: at 1 µM
[16] = molecular target: Insulin receptor (Homo sapiens) (UniProt P06213); details: at 0.1 µM
[17] = molecular target: Insulin receptor (Homo sapiens) (UniProt P06213); details: at 1 µM
[18] = molecular target: Insulin receptor-related protein (Homo sapiens) (UniProt P14616); details: at 0.1 µM
[19] = molecular target: Insulin receptor-related protein (Homo sapiens) (UniProt P14616); details: at 1 µM
[20] = molecular target: T4, Tyrosine-protein kinase ITK/TSK (Homo sapiens) (UniProt Q08881); details: at 0.1 µM;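 note: mean percent inhibition of ITK from the GSK PKIS screen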
T4 sequence (whole entry): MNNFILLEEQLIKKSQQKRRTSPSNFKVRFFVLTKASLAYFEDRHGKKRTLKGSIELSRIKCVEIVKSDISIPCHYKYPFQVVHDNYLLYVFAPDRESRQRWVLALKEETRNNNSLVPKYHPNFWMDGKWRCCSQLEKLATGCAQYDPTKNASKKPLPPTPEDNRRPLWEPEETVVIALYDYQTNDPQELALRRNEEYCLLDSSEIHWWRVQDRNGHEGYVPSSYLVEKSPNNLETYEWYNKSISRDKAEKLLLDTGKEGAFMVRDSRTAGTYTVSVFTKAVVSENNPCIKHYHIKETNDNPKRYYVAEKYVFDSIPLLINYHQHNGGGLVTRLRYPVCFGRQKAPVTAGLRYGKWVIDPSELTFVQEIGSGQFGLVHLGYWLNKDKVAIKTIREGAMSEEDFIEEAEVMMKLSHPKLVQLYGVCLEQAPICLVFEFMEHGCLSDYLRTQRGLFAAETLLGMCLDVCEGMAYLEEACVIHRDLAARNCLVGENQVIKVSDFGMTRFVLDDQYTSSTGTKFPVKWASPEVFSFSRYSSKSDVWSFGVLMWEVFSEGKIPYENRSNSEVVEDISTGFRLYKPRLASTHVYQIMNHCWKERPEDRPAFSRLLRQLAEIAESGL

Sequence of Vascular endothelial growth factor receptor 3 (Homo sapiens) (P35916 whole entry): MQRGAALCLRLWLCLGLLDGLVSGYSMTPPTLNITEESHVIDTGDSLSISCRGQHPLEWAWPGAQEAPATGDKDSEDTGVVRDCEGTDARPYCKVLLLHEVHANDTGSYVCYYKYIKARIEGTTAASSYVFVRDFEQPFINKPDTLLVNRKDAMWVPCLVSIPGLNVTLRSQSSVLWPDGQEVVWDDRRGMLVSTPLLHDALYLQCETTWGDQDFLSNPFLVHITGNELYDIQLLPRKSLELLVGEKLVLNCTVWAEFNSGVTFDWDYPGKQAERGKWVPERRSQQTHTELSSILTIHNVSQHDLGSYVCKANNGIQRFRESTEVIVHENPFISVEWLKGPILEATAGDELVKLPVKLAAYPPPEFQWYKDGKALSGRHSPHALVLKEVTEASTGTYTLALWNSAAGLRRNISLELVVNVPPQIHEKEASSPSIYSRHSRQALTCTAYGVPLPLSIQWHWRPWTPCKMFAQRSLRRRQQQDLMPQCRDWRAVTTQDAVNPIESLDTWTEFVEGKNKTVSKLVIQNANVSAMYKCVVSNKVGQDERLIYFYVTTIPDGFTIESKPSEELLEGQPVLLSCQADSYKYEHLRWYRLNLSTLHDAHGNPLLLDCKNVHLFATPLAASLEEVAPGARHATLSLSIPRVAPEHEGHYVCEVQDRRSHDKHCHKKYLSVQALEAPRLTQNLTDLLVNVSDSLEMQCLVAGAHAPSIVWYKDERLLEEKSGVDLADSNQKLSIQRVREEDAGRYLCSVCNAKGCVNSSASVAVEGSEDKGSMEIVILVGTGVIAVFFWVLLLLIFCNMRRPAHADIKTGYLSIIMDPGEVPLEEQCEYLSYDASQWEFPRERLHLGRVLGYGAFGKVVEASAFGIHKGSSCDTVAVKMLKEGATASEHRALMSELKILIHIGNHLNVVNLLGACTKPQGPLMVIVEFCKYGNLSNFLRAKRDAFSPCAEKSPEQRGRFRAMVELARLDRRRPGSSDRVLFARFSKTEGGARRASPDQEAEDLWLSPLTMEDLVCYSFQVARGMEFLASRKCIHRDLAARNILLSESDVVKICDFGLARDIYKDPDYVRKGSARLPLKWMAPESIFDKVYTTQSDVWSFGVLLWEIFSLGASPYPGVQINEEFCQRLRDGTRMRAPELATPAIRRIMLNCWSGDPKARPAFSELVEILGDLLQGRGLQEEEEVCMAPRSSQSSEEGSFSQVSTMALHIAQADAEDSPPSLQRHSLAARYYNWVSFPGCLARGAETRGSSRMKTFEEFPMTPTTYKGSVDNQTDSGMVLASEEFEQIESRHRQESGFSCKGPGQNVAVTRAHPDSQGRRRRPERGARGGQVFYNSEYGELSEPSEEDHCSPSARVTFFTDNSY
Sequence of Insulin receptor (Homo sapiens) (P06213 28-758 limits assumed): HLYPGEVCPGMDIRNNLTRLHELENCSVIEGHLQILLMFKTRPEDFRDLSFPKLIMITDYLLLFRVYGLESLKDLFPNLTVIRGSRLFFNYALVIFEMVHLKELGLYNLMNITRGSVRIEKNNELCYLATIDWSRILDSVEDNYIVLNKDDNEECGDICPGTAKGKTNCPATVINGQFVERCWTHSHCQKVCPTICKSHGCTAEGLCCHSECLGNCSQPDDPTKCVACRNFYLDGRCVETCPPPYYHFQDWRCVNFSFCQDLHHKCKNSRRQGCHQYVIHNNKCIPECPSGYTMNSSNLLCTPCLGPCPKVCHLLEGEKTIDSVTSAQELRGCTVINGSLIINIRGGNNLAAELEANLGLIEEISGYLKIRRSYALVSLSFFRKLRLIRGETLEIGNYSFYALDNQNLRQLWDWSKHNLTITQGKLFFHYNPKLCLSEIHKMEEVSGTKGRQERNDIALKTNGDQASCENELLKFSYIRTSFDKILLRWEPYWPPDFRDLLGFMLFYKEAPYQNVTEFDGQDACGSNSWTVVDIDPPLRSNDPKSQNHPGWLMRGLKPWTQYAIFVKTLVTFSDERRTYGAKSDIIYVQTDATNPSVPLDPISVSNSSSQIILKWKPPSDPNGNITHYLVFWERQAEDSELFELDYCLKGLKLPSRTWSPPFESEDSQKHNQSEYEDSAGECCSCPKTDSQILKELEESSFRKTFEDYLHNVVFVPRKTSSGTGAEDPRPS
Sequence of Insulin receptor (Homo sapiens) (P06213 763-1382 limits assumed): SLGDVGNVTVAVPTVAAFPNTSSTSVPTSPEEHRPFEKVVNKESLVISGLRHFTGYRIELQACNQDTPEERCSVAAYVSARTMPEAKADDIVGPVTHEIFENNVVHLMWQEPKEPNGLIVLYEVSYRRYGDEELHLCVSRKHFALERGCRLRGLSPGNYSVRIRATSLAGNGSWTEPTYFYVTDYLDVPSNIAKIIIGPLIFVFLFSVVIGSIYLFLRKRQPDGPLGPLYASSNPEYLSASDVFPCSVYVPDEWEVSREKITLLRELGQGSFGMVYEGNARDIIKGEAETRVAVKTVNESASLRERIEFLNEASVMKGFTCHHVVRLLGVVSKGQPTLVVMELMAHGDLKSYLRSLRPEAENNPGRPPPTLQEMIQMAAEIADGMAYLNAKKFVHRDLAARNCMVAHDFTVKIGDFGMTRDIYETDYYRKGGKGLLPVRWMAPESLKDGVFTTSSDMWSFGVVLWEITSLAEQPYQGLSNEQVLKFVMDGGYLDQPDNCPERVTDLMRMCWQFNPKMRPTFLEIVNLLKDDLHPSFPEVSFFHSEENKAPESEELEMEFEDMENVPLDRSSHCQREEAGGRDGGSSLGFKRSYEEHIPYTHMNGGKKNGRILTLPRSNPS
Sequence of Insulin-like growth factor 1 receptor (Homo sapiens) (P08069 31-736 limits assumed): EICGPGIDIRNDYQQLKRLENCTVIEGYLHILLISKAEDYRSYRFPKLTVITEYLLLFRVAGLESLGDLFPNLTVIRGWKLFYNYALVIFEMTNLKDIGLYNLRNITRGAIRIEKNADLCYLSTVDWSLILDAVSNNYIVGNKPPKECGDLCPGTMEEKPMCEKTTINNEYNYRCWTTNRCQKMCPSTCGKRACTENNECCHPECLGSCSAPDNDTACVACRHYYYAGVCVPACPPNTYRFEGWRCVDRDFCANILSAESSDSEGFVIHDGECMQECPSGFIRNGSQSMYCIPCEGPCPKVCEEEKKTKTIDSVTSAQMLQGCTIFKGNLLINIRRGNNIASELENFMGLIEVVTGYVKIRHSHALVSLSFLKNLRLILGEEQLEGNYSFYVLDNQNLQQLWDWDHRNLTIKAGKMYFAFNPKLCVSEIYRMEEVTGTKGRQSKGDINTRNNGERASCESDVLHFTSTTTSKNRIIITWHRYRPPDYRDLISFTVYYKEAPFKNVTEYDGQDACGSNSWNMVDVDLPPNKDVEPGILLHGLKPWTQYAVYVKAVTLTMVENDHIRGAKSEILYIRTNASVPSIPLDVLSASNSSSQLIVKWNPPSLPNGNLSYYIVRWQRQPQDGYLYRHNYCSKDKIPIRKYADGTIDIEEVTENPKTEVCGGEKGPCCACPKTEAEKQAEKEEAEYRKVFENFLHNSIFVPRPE
Sequence of Insulin-like growth factor 1 receptor (Homo sapiens) (P08069 741-1367 limits assumed): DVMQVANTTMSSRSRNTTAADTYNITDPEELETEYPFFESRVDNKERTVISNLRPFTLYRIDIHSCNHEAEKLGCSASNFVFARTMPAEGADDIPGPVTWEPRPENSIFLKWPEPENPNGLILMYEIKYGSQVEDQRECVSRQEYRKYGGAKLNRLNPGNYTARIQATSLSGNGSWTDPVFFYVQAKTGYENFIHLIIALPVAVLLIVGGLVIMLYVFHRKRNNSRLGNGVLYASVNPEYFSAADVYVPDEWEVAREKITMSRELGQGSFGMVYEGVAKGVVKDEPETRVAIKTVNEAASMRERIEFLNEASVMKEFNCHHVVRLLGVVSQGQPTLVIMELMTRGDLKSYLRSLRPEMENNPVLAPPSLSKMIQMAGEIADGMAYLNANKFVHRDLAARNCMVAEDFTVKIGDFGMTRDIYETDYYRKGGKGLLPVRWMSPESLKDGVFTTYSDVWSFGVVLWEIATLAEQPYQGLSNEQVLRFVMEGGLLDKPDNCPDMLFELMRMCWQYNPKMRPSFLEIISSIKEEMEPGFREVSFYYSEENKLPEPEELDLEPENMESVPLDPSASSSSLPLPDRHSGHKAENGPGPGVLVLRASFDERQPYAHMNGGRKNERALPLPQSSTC
Sequence of Tyrosine-protein kinase Fyn (Homo sapiens) (P06241 2-537 limits assumed): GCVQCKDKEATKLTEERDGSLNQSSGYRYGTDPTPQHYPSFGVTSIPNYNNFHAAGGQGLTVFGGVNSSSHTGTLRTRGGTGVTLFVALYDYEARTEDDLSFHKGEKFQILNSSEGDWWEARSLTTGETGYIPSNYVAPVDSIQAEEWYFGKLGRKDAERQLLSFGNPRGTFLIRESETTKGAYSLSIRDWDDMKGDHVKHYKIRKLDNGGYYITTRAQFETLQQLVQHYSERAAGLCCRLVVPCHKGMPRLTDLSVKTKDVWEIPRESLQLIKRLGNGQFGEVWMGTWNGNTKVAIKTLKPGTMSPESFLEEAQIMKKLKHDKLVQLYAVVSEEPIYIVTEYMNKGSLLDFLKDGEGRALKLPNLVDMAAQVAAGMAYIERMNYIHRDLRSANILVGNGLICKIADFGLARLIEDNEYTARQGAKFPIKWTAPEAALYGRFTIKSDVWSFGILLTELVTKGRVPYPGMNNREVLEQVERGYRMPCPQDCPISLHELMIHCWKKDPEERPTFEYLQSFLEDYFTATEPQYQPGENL

Compound	inhibition [1]	inhibition [2]	inhibition [3]	inhibition [4]	inhibition [5]	inhibition [6]	inhibition [7]	inhibition [8]	inhibition [9]	inhibition [10]	inhibition [11]	inhibition [12]	inhibition [13]	inhibition [14]	inhibition [15]	inhibition [16]	inhibition [17]	inhibition [18]	inhibition [19]	inhibition [20]
O=C(Nc1n[nH]c2nnc(-c3cccnc3)cc12)C1CC1	1.12%	-0.87%	2.11%	1.85%	-1.95%	0.27%	3.35%	-1.71%	5.46%	1.64%	4.86%	0.81%	2.83%	0.22%	-1.27%	3.48%	1.82%	-0.87%	-1.01%	0.11%
FC(F)(F)CNc1nccc(-c2cnn3ncccc23)n1	0.64%	0.06%	0.65%	3.92%	6%	2.05%	2.12%	-4.71%	3.68%	0.85%	0.37%	2.76%	2.72%	1.46%	1.63%	0.86%	1.21%	-0.18%	1.1%	-0.07%
COC(=O)Nc1nc2ccc(Oc3ccc(NC(=O)Nc4cc(C(F)(F)F)ccc4F)cc3)cc2s1	-3.04%	1.23%	0.38%	0.59%	13.5%	10.4%	52.8%	2.52%	39.1%	6.49%	21.1%	8.79%	28.3%	-0.75%	1.6%	1.59%	3.09%	-2.9%	-1.09%	1.03%
COc1ccccc1-c1cc(/C=C2\C(=O)Nc3ncc(Br)cc32)cc(Br)c1O	3.53%	4.19%	9.04%	12.7%	4.73%	1.8%	4.28%	3.88%	7.16%	5.35%	26.3%	7.67%	12.5%	0.89%	2.09%	3.72%	6.87%	2.46%	1.02%	1.08%
Cc1nnc(-c2cccc(-c3ccc(C(=O)NCC4CC4)cc3)c2)o1	7.69%	4.37%	3.89%	9.53%	0.86%	4.47%	-1.03%	2.5%	1.96%	1.1%	0.54%	5.93%	8.3%	3.76%	6.53%	9.39%	5.71%	4.48%	3.22%	0.99%
COC(=O)Nc1nc2cc(Oc3ccc(NC(=O)Nc4ccccc4)cc3)ccc2[nH]1	6.76%	2.19%	4.22%	6.44%	2.44%	1.7%	-0.36%	11.4%	21.8%	0.67%	4.68%	2.26%	4.53%	0.4%	-0.2%	3.75%	6.99%	0.98%	1.1%	-0.1%
